D1 PAM: potentiators of human D1 dopamine receptor; P21728; HEK293 TREx D1 cells, calcium flux, dopamine EC20 potentiation; potentiation, % at 10 µM; hit rate 0.036% among 360,000; AID 504651; in the data active = potentiation above about 30%; also: 0% is about no effect
Target sequence (P21728 whole entry, looked up): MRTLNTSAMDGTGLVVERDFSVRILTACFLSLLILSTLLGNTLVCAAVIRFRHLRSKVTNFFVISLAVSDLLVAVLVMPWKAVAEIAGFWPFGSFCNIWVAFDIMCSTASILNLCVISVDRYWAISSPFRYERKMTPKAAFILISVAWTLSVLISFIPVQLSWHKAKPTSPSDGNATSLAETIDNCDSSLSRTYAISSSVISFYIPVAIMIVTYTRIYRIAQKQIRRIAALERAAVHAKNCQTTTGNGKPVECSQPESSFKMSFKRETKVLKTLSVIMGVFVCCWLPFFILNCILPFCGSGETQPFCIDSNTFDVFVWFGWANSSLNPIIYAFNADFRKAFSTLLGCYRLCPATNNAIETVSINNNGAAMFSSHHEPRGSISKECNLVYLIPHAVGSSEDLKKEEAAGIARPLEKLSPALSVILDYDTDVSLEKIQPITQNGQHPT
TRHR PAM: allosterically enhances the human TRH receptor; TRHR cells, fluo-8 calcium fluorescence, EC20 TRH enhancement; enhancement, % at 2 µM; hit rate 0.66% among 360,000; P34981; in the data active = enhancement above about 30%; also: 0% is about no effect
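Enhancer read-out: after compound pinning and an initial kinetic agonist-mode read, an EC20 of TRH (10 nM final) was injected and fluo-8 calcium signal (Ex 480/Em 530) followed at 1 s/cycle for 100 cycles in TRHR-expressing cells.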
D1 antag: blocks dopamine activation of the human D1 receptor | HEK293 TREx D1 cells, calcium flux, dopamine EC80; active compounds read low | activity change, negative = inhibition, % at 10 µM | P21728 | hit rate 3.2% among 360,000; in the data active = activity change below about -30%; also: % is scaled to controls: 0 for no effect and ±100 for the full control effect
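Allosteric or orthosteric antagonism assessed as attenuation of the calcium response to EC80 dopamine, added 180 s after compound, in induced HEK293 Trex D1 cells loaded with no-wash calcium dye.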
TRHR ag: agonists of human TRH receptor; P34981; TRHR cells, calcium flux fluo-8, FDSS agonist mode; activation, % at 2 µM; hit rate 0.18% among 360,000; AID 493084; also: 0% is about no effect
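TRHR-expressing cells loaded with fluo-8 calcium dye; 23 nL library compound pin-transferred, kinetic FDSS fluorescence (Ex 480/Em 530) recorded about 180 s for agonist-induced calcium release, before a 10 nM TRH EC20 addition for potentiator mode.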
D1 agonist: agonists of human D1 dopamine receptor. HEK293 T-REx D1 cells, calcium flux, agonist mode. activation, % at 2 µM. hit rate 1% among 360,000. AID 504660; also: 0% is about no effect
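Inducible HEK293 T-REx D1 cells, force-coupled to calcium signalling, were plated at 4000 cells/well with tetracycline and held overnight at 30 C. After no-wash calcium dye loading, compound-evoked calcium rise over 180 s flagged agonists.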
Numbers without * were called inactive. Most compounds without a hit are left out; they make up all but 4.6% or so of the library. Rule as the data show it, unless noted: active = activation above about 30%; inactive = the rest.

`Cc1ccccc1CC(=O)OCC(=O)Nc1ccc(C)c(S(=O)(=O)N2CCCCC2)c1` gave TRHR PAM -2, D1 antag -35*, TRHR ag 1 and D1 agonist 79*.
COc1ccc(S(=O)(=O)N(Cc2cc3cc(C)ccc3[nH]c2=O)CC2CCCO2)cc1 (stereo unspecified) was read as D1 PAM 12, TRHR PAM -2, D1 antag -5, TRHR ag 0 and D1 agonist 0.
Screening Cc1cccc(NC(=O)C(=O)NCC(c2cccnc2)N2CCc3ccccc3C2)c1C (stereo unspecified) returned D1 PAM -3, TRHR PAM -5, D1 antag 9, TRHR ag 0 and D1 agonist 1.
Screening CSc1nc(NCc2ccco2)c2c3c(sc2n1)CN(C)CC3 returned D1 PAM -9, TRHR PAM 7, D1 antag -42*, TRHR ag 0 and D1 agonist 1.
For CC1CC(C)CN(CCCNC(=O)c2nn(C)c3c2CS(=O)(=O)c2ccccc2-3)C1 (stereo unspecified) the results were D1 PAM 0, TRHR PAM 4, D1 antag -42*, TRHR ag 0 and D1 agonist -1.
For COc1cc(NC(=O)CSc2ccc3c(c2)OCCO3)cc(OC)c1OC the results were D1 PAM -2, TRHR PAM -4, D1 antag -36*, TRHR ag -1 and D1 agonist 15.
`CN(c1ccccc1)c1ccc(/C=C/[N+](=O)[O-])cc1` gave D1 PAM -14, TRHR PAM 3, D1 antag -52*, TRHR ag -2 and D1 agonist 140*.
CSc1ccccc1C(=O)NCCOc1cccc(C)c1 was read as D1 PAM -4, TRHR PAM -6, D1 antag -50*, TRHR ag 0 and D1 agonist 3.
CCc1nn2c(-c3ccccc3OC)ccnc2c1-c1ccc(F)cc1 was read as D1 PAM -6, TRHR PAM -6, D1 antag -7, TRHR ag -1 and D1 agonist 1.
For CCCCN(CC)CCCNC(=O)C1CCN(c2nc3ccc(CC)cc3s2)CC1 the results were D1 PAM 6, TRHR PAM -6, D1 antag -62*, TRHR ag 5 and D1 agonist 79*.
COc1cc(F)cc(-c2ccc3c(c2)c(-c2cccs2)c(-c2cc(OC)cc(OC)c2)n3C)c1 was read as D1 PAM -6, TRHR PAM -1, TRHR ag 5 and D1 agonist 42*.
For O=C(CC1=NCCNC(c2ccccc2)C1)c1ccccc1O (stereo unspecified) the results were D1 PAM -9, TRHR PAM -11, D1 antag -41*, TRHR ag -1 and D1 agonist 3.
CCOc1ccc(S(=O)(=O)N(C)c2ccc(OCC(=O)N3c4ccc(C)cc4C4CN(C)CCC43)cc2)cc1 (stereo unspecified) was read as D1 PAM -6, TRHR PAM 5, D1 antag -40*, TRHR ag 0 and D1 agonist 1.
CC(C)C[C@H]1CN=C(Nc2ccccc2)N1CCCC1CCCC1 was read as D1 PAM -6, TRHR PAM 3, D1 antag 20, TRHR ag 0 and D1 agonist 41*.
`CC(=O)N1c2ccc(S(=O)(=O)NCC3CCC(C(=O)Nc4cc(C)ccc4C)CC3)cc2CC1C` (stereo unspecified) gave D1 PAM 0, TRHR PAM -3, D1 antag -7, TRHR ag 0 and D1 agonist 1.
Screening COC(=O)c1sc2cccc(F)c2c1S(=O)(=O)N1CCN(c2ccc(C)cc2C)CC1 returned D1 PAM -5, TRHR PAM -2, D1 antag 4, TRHR ag 0 and D1 agonist 4.
For COc1ccc(OC)c(N=c2oc3cc(O)ccc3cc2C(N)=O)c1 the results were D1 PAM -12, TRHR PAM 18, D1 antag -36*, TRHR ag -1 and D1 agonist 0.
Cc1cccc(N2CCN(C(=O)c3nn(C)c4c3CSc3ccccc3-4)CC2C)c1 (stereo unspecified) was read as D1 PAM -5, TRHR PAM 0, D1 antag -46*, TRHR ag 0 and D1 agonist 1.
`CC(Oc1cccc(Cl)c1)C(=O)N(C)CC(=O)Nc1ccc(N2CCOCC2)cc1` (stereo unspecified) gave D1 PAM -3, TRHR PAM -1, D1 antag -9, TRHR ag 5 and D1 agonist 3.
Cc1cccc(N2CCN(C(=O)c3nn(C)c4c3CS(=O)(=O)c3ccccc3-4)CC2C)c1 (stereo unspecified) was read as D1 PAM 0, TRHR PAM -12, D1 antag -6, TRHR ag 0 and D1 agonist 1.
For CN(C)C(=O)N(CCCN1CCOCC1)Cc1cccc2ccccc12 the results were D1 PAM -14, TRHR PAM -7, D1 antag -49*, TRHR ag 0 and D1 agonist 2.
Screening O=C(Nc1cccc([N+](=O)[O-])c1)C1C2/C=C\CCCCC21 (stereo unspecified) returned D1 PAM -19, TRHR PAM -9, D1 antag -34*, TRHR ag 0 and D1 agonist 12.
Screening CC1Cn2c(C(=O)NCCc3ccc(Cl)cc3)cc3cccc(c32)S1 (stereo unspecified) returned D1 PAM -1, TRHR PAM 7, D1 antag -2, TRHR ag 1 and D1 agonist 5.
O=C(CN1CCN(C(=O)CCC(=O)N2CCC(c3ccccc3)=N2)CC1)Nc1ccc(F)cc1 was read as D1 PAM -6, TRHR PAM -2, D1 antag -41*, TRHR ag 0 and D1 agonist 4.
CCOC(=O)N1CCN(C(=O)c2ccc3c(c2)N(Cc2ccccc2F)C(=O)c2ccccc2S3=O)CC1 (stereo unspecified) was read as D1 PAM -4, TRHR PAM 7, D1 antag -47*, TRHR ag 0 and D1 agonist 0.
Screening COc1ccc(OC)c(S(=O)(=O)NCCc2sc(-c3cccnc3)nc2C)c1 returned D1 PAM 2, TRHR PAM 2, D1 antag -3, TRHR ag 1 and D1 agonist 1.
Screening Cc1ccc(C)c(NC(=O)c2cc(-c3ccccc3O)n[nH]2)c1 returned D1 PAM -7, TRHR PAM -1, D1 antag -22, TRHR ag 1 and D1 agonist 2.
`CCc1cccc(NC(=O)C(NS(=O)(=O)c2ccc3nc(C)sc3c2)C(C)C)c1` (stereo unspecified) gave D1 PAM -1, TRHR PAM -1, D1 antag 1, TRHR ag -1 and D1 agonist 0.
For CSc1ccc(CCNC(=O)CCc2c(C)nc3c(-c4ccccc4)c(C)nn3c2C)cc1 the results were D1 PAM 0, TRHR PAM 1, D1 antag -12, TRHR ag 0 and D1 agonist 2.
Screening COc1ccc(S(=O)(=O)N2CCCCCC2)cc1N(C)S(=O)(=O)c1ccccc1 returned D1 PAM -10, TRHR PAM -10, D1 antag -42*, TRHR ag 0 and D1 agonist 11.
